Screens (PubChem)
A selection: hits, their analogues and other compounds. The true share with any hit is near 11%.
IMPase cell inh: IMPase inhibition in cells. P97697. CHO-M1 cells, IP1 accumulation, HTRF TR-FRET ratio. inhibition (IP1 accumulation), % at 46.1 µM. 120,000 tested, under 10 active. AID 901; active = well fitted curve in the direction sought with a large enough effect in the signal ratio, not every such curve was filed as active; inconclusive = small, poorly fitted or top-dose-only effect, or a change in a side signal; inactive = no such curve, though single readings can be large or run the other way; the % refers to the signal ratio;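 note: cells stimulated with carbachol in lithium chloride buffer; plate controls were DMSO basal wells for no effect and reference inhibitor wells for full effect; higher means more IMPase inhibition seen as more IP1 and lower FRET ratio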
Target sequence (P97697 whole entry, looked up): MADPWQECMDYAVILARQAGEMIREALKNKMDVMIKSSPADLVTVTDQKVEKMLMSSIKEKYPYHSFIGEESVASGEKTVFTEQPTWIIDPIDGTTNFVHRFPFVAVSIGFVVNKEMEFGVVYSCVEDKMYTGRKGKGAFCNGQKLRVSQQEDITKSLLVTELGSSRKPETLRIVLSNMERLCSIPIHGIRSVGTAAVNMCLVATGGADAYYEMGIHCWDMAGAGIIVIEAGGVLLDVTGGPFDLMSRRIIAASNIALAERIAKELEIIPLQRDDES
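Seeded CHO-M1 cells were dosed with compound at up to 46 uM, stimulated with carbachol for 30 min, then lysed in IP-One detection reagents. Higher IP1 lowers the TR-FRET signal.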
ALDH1A1 block: inhibitors of human aldehyde dehydrogenase 1A1. Purified ALDH1A1, NADH fluorescence, propionaldehyde substrate. hit rate 7.3% among 220,000. P00352. AID 1030. Potency, µM (titrated, usually from 75.3 µM), without a hit: at the top dose activity, negative = inhibition, most hits filed as inhibitors; active = well fitted inhibition curve with a large enough effect, not every such curve was filed as active; inconclusive = small, poorly fitted or top-dose-only effect, or another doubt; inactive = no such curve, though single readings can be large or run the other way;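 note: potency is the fitted concentration of half-maximal effect; plate controls were no enzyme wells and a reference inhibitor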
PNC inhibitor: inhibitors of perinucleolar compartment assembly; AID 2417; PC3M PTB-GFP, PNC prevalence imaging, 16 h; stronger effect = lower value; hit rate 3.1% among 140,000; activity change (PNC), negative = inhibition, % at 10 µM;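 active = readout at or below -70, meaning at least 70% loss of cells showing the perinucleolar compartment, a nuclear body marking cancer cells; inconclusive = readout between -30 and a set limit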;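 note: plate controls were DMSO wells for no effect and camptothecin positive control wells for full effect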
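PC3M cells stably expressing PTB-GFP, 750–1000 cells/well, treated 16 h at 37 °C with compound (23 nl of library stock), in duplicate. After paraformaldehyde fixation and Hoechst stain, imaged at 20x; PNC prevalence scored by image analysis.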
12-hLO inh: blocks human 12-lipoxygenase activity | P18054 | purified 12-hLO, xylenol orange hydroperoxide absorbance | AID 1452 | Potency, µM (highest dose often 57.1 µM), for inactives: at the highest dose activity change, negative = inhibition, hits mostly inhibitors | hit rate 0.12% among 150,000; note: potency is the fitted concentration of half-maximal effect; nearly all actives have a fitted effect of over 55% in size
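Hydroperoxide formation by human 12-lipoxygenase from 40 uM arachidonic acid was followed colorimetrically via ferric-xylenol orange complex, using the 573/405 nm absorbance ratio. Enzyme concentration was 150 nM, with 30 min reaction at room temperature.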
IMPase Li inh: IMPase inhibition in cells with lithium potentiation; CHO-M1 cells, IP1 TR-FRET (IP-One), carbachol + lithium; hit rate 0.35% among 210,000; AID 1457; Potency, µM (top dose mostly 59.4 µM), without a hit: at the highest dose activity, negative = IMPase inhibition, usual class: inhibitors;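 note: IP1 builds up when IMPase is blocked and the TR-FRET signal falls; potency is the fitted concentration of half-maximal effect; plate controls were basal vehicle for no effect and high inhibitor control for full effect; nearly all actives have a fitted effect of over 50% in size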
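Steps: plate 2000 CHO-M1 cells per well and culture 16–30 h; add compound and lithium; incubate 30 min, 37C; add d2-IP1 tracer and Eu cryptate anti-IP1 antibody in lysis buffer; read after 10 min at room temperature.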
HPGD inh: inhibitors of human 15-hydroxyprostaglandin dehydrogenase (HPGD) | P15428 | purified HPGD, NADH fluorescence kinetic, PGE2 substrate | Potency, µM, without a hit: top-dose activity change, negative = inhibition, usual class: inhibitors | hit rate 4.3% among 150,000 | AID 894; active = well fitted inhibition curve with a large enough effect, not every such curve was filed as active; inconclusive = small, poorly fitted or top-dose-only effect, or another doubt; inactive = no such curve, though single readings can be large or run the other way; note: potency is the fitted concentration of half-maximal effect
Target sequence (P15428 whole entry, looked up): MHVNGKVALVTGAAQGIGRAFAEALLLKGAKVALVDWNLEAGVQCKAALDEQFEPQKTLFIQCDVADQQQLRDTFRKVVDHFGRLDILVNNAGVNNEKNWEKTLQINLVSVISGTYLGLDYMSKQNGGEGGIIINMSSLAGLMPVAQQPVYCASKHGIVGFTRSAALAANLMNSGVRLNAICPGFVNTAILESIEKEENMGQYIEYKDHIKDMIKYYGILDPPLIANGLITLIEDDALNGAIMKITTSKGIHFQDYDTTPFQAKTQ
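NADH formation kinetics: reaction with 30 uM PGE2 and 1 mM NAD+ (final), 20 nM enzyme, Tris-HCl pH 8 with Tween 20, after 15 min compound preincubation at room temperature. Fluorescence change, last versus first of five reads.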
* = called active by the depositor; ! = repeats disagree; [ ] = remark or other dose. Unless noted, calls come from the whole dose curve; as a rule, active = well fitted curve in the direction sought with a large enough effect; inconclusive = small, poorly fitted or top-dose-only effect, or another doubt; inactive = no such curve, though single readings can be large; an effect the other way counts as inactive or inconclusive. Unless noted, % is set by controls: 0 for no effect and ±100 for the full control effect.

`C[C@@]12CC[C@H]3[C@@H](CC[C@H]4C[C@@H](O)CC[C@]43C)[C@H]1CC[C@@H]2C(=O)C[C@H](O)C(F)(F)F` gave ALDH1A1 block 9.2%[13.5 µM], 12-hLO inh 3.0%[11.4 µM], IMPase Li inh 0.9% and HPGD inh -13.2%.
For N#CCCCC[N+]12CN3CN(CN(C3)C1)C2 the results were ALDH1A1 block 2.3%[13.5 µM], 12-hLO inh 3.4%[11.4 µM], IMPase Li inh 15.7% and HPGD inh 0.6%.
Screening CCOP(=S)(OCC)Oc1cc(C)oc(=O)c1 returned ALDH1A1 block 7.94µM*.
Cc1cc(/C=C2/C(=O)NC(=O)N(Cc3ccco3)C2=O)c(C)n1-c1ccccc1 was read as ALDH1A1 block 8.91µM*, PNC inhibitor 7.2, 12-hLO inh -17.0%, IMPase Li inh 4.0% and HPGD inh inconclusive.
NC(=O)CI was read as IMPase cell inh -0.4, ALDH1A1 block 28.2µM*, 12-hLO inh -4.7%, IMPase Li inh 3.6% and HPGD inh inconclusive.
Screening Oc1c(Br)cc(Br)cc1Oc1ccc(Br)cc1Br returned ALDH1A1 block -0.5%, PNC inhibitor -1.9, 12-hLO inh -23.5%, IMPase Li inh 11.2% and HPGD inh 7.08µM*.
Screening CC(C)CNCCc1ccccn1 returned ALDH1A1 block 15.8%[13.5 µM], 12-hLO inh 0.0%[11.4 µM], IMPase Li inh -0.9% and HPGD inh -3.1%.
Screening C[C@@]12Cc3cnc(-c4ccccc4)nc3C[C@@H]1CC[C@@H]1[C@H]3CC[C@@](C)(O)[C@]3(C)CC[C@@H]12 returned ALDH1A1 block inconclusive, 12-hLO inh 1.4%[11.4 µM], IMPase Li inh 4.6% and HPGD inh -9.3%.
Screening Brc1c(Br)c(Br)c2n[nH]nc2c1Br returned IMPase cell inh -4.0, ALDH1A1 block inconclusive, 12-hLO inh -2.1%, IMPase Li inh 8.4% and HPGD inh inconclusive.
Screening O=C(O)[C@H]1CCN1 returned IMPase cell inh 0.7 and 12-hLO inh 6.1%.
Screening O=C1NS(=O)c2cc([N+](=O)[O-])cc([N+](=O)[O-])c21 (configuration not stated) returned ALDH1A1 block 22.4µM* and IMPase Li inh 0.3%.
Screening CC(=O)c1ccc(OC(NC(=O)c2ccco2)C(Cl)(Cl)Cl)cc1 (configuration not stated) returned IMPase cell inh 3.5, ALDH1A1 block inconclusive, PNC inhibitor 52.1, 12-hLO inh 0.4%, IMPase Li inh 4.9%[38.3 µM] and HPGD inh 25.1µM*.
CCN(CC)c1ccc(/C=C2/C(=O)NC(=O)N(Cc3ccco3)C2=O)cc1 was read as IMPase cell inh -1.9, ALDH1A1 block 0.562µM*, PNC inhibitor -4.9, 12-hLO inh -0.5%, IMPase Li inh 19.1% and HPGD inh 10µM*.
O=c1[nH]c(=O)n(Cc2ccco2)c(O)c1/C=N/N1CCCCC1 was read as IMPase cell inh -1.6, ALDH1A1 block inconclusive, PNC inhibitor inconclusive, 12-hLO inh -0.7%, IMPase Li inh 6.8% and HPGD inh -19.1%.
Screening C[C@H]1CCC/C=C/C2C[C@H](O)C[C@H]2[C@H](O)/C=C/C(=O)O1 (some centres not stated) returned ALDH1A1 block -5.7%, 12-hLO inh -0.7%[0.00818 µM], IMPase Li inh -1.3% and HPGD inh 1.5%.
`COC(=O)C(O)(c1ccc(NC(=S)NC(=O)c2ccc(Cl)cc2Cl)cc1)C(F)(F)F` (configuration not stated) gave ALDH1A1 block inconclusive, PNC inhibitor -20.8, 12-hLO inh -21.6%, IMPase Li inh 4.4% and HPGD inh -8.0%.
CN(C)c1ccc(/C=C2/C(=O)NC(=O)N(Cc3ccco3)C2=O)cc1 was read as ALDH1A1 block 1µM*, PNC inhibitor 16.1, 12-hLO inh -8.3%, IMPase Li inh 6.9% and HPGD inh 10µM*.
`CCOP(=S)(OCC)SCC(=O)NC(C)(CC)C(=O)O` (configuration not stated) gave IMPase cell inh 2.8, ALDH1A1 block 4.8%, PNC inhibitor -111.1*, 12-hLO inh 8.0%, IMPase Li inh -10.1%[38.3 µM] and HPGD inh -7.8%.
`COc1cccc(-n2c(CN3CCN(C)CC3)nc3ccc([N+](=O)[O-])cc3c2=O)c1` gave ALDH1A1 block 8.0%, PNC inhibitor 11.6, 12-hLO inh 0.3%, IMPase Li inh 1.3% and HPGD inh 28.2µM*.
